# Laboratory results taken from PubChem BioAssay (NCATS).
# Where “and” joins values, the source holds several entries; their conditions need not be identical. Equal values may be shown once. Results filed as inconclusive are left out. Entries that show only a call come without a potency. Values without a mark were called inactive. Calls of active or inactive are those of the source. Unless noted, the call rests on the fitted dose curve; in most records, active means well fitted curve in the direction sought with a large enough effect; inconclusive means small, poorly fitted or top-dose-only effect, or another doubt; inactive means no such curve, though single readings can be large; an effect the other way counts as inactive or inconclusive.
# How the values were obtained:
# [1] = biological target: Cellular tumor antigen p53 (Homo sapiens) (UniProt P04637); experiment: Primary qHTS for small molecule compounds that upregulate eGFP-tagged delta133p53alpha (in N-terminal) cells. (AID 2060322); conditions: NCI-H358 eGFP-delta133p53alpha fluorescence, 24 h; activation: active compounds read high; further: nearly all actives have a fitted effect of over 75% in size; further: potency means the concentration at half of the fitted maximal effect;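 on activation: cells pre-induced with doxycycline then dosed without doxycycline; series mostly up to about 56 µM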
# Outline: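 NCI-H358 cells pre-induced 24 h with 10 ng/ml doxycycline for eGFP-delta133p53alpha, plated dox-free and exposed 24 h at 37C to titrated compounds. Fixed, Hoechst-stained; gated GFP peak intensity by laser scanning cytometry, normalized to DMSO (0%) and 57.5 uM 5-azacytidine (100%).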
# [2] = biological target: Aldehyde dehydrogenase, mitochondrial (Homo sapiens) (UniProt P05091); experiment: qHTS for Inhibitors of the Aldehyde Dehydrogenase Family (ALDH2) Confirmatory screens (AID 2061303; active means well fitted inhibition curve with a large enough effect; title and protocol of this record describe different tests; further: nearly all actives have a fitted effect of over 45% in size; further: potency means the concentration at half of the fitted maximal effect)
# [3] = qHTS for Inhibitors of the Aldehyde Dehydrogenase Family (ALDH1A2, ALDH1A3, ALDH2, ALDH3A1) (AID 2061307); further: nearly all actives have a fitted effect of over 50% in size
# [4] = biological target: Retinaldehyde dehydrogenase 3 (Homo sapiens) (UniProt P47895); experiment: qHTS for Inhibitors of the Aldehyde Dehydrogenase Family (ALDH1A3) Confirmatory screens (AID 2061311); further: nearly all actives have a fitted effect of over 60% in size; further: potency means the concentration at half of the fitted maximal effect
# [5] = biological target: Retinal dehydrogenase 2 (Homo sapiens) (UniProt O94788); experiment: qHTS for Inhibitors of the Aldehyde Dehydrogenase Family (ALDH1A2) Confirmation screens (AID 2061314); further: nearly all actives have a fitted effect of over 65% in size; further: potency means the concentration at half of the fitted maximal effect
# [6] = biological target: Retinaldehyde dehydrogenase 3 (Homo sapiens) (UniProt P47895); experiment: qHTS for Inhibitors of the Aldehyde Dehydrogenase Family (ALDH1A3) Primary screen (AID 2061315); further: potency means the concentration at half of the fitted maximal effect
# [7] = biological target: Aldehyde dehydrogenase 1A1 (Homo sapiens) (UniProt P00352); experiment: qHTS for Inhibitors of the Aldehyde Dehydrogenase Family (ALDH1A1) Confirmatory screens (AID 2061316); further: nearly all actives have a fitted effect of over 65% in size; further: potency means the concentration at half of the fitted maximal effect
# [8] = biological target: Aldehyde dehydrogenase, mitochondrial (Homo sapiens) (UniProt P05091); experiment: qHTS for Inhibitors of the Aldehyde Dehydrogenase Family (ALDH2) Primary screen (AID 2061308); further: nearly all actives have a fitted effect of over 55% in size; further: potency means the concentration at half of the fitted maximal effect
# [9] = biological target: Retinaldehyde dehydrogenase 3 (Homo sapiens) (UniProt P47895); experiment: qHTS for Inhibitors of the Aldehyde Dehydrogenase Family (ALDH1A3) Validation screen (AID 2061312); further: nearly all actives have a fitted effect of over 45% in size; further: potency means the concentration at half of the fitted maximal effect
# [10] = BET inhibitor-based combinations targeting novel dependencies in MECOM-rearranged (r) AML: HNT-34 cell line (AID 2202234); further: nearly all actives have a fitted effect of over 35% in size
# Outline: (§1)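 Luminescent ATP readout (CellTiter-Glo, 15 min at room temperature) after 48 hr drug exposure gave viability. Dose-response curves, normalized to DMSO and empty-well controls, were summarized as area under the curve and its mean-centred Z-score.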
# [11] = BET inhibitor-based combinations targeting novel dependencies in MECOM-rearranged (r) AML: UCSD-AML1 cell line (AID 2202235); further: series mostly up to about 46 µM; nearly all actives have a fitted effect of over 40% in size
# Outline: as §1
# Sequence of Cellular tumor antigen p53 (Homo sapiens) (P04637 whole entry, looked up): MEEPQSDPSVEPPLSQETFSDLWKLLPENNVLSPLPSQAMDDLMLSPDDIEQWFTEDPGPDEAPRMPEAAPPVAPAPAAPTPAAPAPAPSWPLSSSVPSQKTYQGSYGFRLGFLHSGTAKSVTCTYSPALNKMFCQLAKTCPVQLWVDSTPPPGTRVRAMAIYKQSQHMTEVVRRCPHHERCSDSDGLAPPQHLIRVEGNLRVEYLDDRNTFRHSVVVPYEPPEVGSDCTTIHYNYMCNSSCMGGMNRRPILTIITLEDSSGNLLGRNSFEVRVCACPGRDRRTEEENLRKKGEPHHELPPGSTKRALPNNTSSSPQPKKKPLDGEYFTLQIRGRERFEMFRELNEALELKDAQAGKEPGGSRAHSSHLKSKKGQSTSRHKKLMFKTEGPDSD
compound,measurement,setting,value
CCCCNC(=O)[C@@H]1Cc2ccccc2N1C(=O)[C@@H](N)CC,activation,[1],-9.55%
same,Potency,[2],inactive
same,Potency,[3],inactive
same,Potency,[4],inactive
same,Potency,[5],inactive
same,Potency,[6],inactive
same,Potency,[7],inactive
CC1(NC(=O)c2ccc(C#Cc3cccc(F)c3)cn2)COC1,activation,[1],-11.9%
same,Potency,[2],inactive
same,Potency,[8],inactive
same,Potency,[4],inactive
same,Potency,[9],inactive
same,Potency,[5],inactive
same,Potency,[6],inactive
same,Potency,[7],inactive
CC(CC(C)O[C@@H]1O[C@H](CO)[C@@H](O)[C@H](O)[C@H]1O)OC(=O)/C=C/c1ccc(O)cc1 (stereo partly drawn),activation,[1],3.82%
same,Potency,[2],inactive
same,Potency,[8],inactive
same,Potency,[5],inactive
same,Potency,[6],inactive
OC[C@H]1O[C@@H](OC(CCCCc2ccc(O)cc2)CCc2ccc(O)cc2)[C@H](O)[C@@H](O)[C@@H]1O (stereo partly drawn),activation,[1],-9.92%
same,Potency,[3],inactive
same,Potency,[8],inactive
CCN(Cc1cc(Nc2nc(C)cn3c(-c4cn[nH]c4)cnc23)sn1)C(C)(C)CO,Potency,[1],16.9 µM (active)
same,Potency,[3],inactive
same,Potency,[8],inactive
same,Potency,[4],12.7 µM (active)
same,Potency,[5],31.8 µM (active)
same,Potency,[6],inactive
COc1cc([C@H]2c3cc(O)c(OC)cc3C[C@@H](CO[C@@H]3O[C@H](CO)[C@@H](O)[C@H](O)[C@H]3O)[C@@H]2CO)ccc1O,activation,[1],9.82%
same,Potency,[2],inactive
same,Potency,[8],inactive
same,Potency,[5],inactive
C[C@@H]1O[C@@H](O[C@H]2[C@H](O[C@H]3CO[C@@H](O[C@H]4CC[C@@]5(C)C(CC[C@]6(C)C5CC[C@]57OC[C@@]8(CC[C@](C)(CO)CC85)[C@H](O)C[C@]76C)C4(C)C)[C@H](O[C@@H]4O[C@H](CO)[C@@H](O)[C@H](O)[C@H]4O)[C@H]3O)O[C@H](CO)[C@@H](O)[C@@H]2O)[C@H](O)[C@H](O)[C@H]1O (stereo partly drawn),activation,[1],-4.58%
same,"activity change, negative = inhibition",[2],-29.1% [at 10 µM]
same,Potency,[8],inactive
same,"activity, negative = inhibition",[5],-8.29% [at 10 µM]
same,Potency,[6],inactive
same,"activity change, negative = inhibition",[7],-22.4% [at 10 µM]
C=C1C(=O)OC2C1CCC(=C)C1CC(OC(C)=O)C(=C)C12 (stereo not drawn),Potency,[1],16.9 µM (active)
same,Potency,[2],inactive
same,Potency,[8],inactive
same,Potency,[6],inactive
C=C1C(=O)OC2CC(C)=C(C(C)CCCO)C(O)C12 (stereo not drawn),activation,[1],7.14%
same,Potency,[2],inactive
same,Potency,[8],inactive
same,Potency,[5],inactive
same,Potency,[6],inactive
OC[C@@]1(O)CO[C@@H](OC[C@H]2O[C@@H](Oc3c[nH]c4ccccc34)[C@H](O)[C@@H](O)[C@@H]2O)[C@@H]1O,activation,[1],-5.34%
same,Potency,[2],inactive
same,Potency,[8],inactive
same,Potency,[6],inactive
same,Potency,[7],inactive
C/C=C/C=C/c1cc2c(C=O)c(O)c(CC=C(C)C)cc2o1,Potency,[1],26.9 µM (active)
same,Potency,[2],11.3 µM (active)
same,Potency,[8],28.2 µM (active)
same,Potency,[5],10.1 µM (active)
same,Potency,[6],inactive
same,Potency,[7],11.3 µM (active)
COc1cccc(-c2ccc(NC(=O)C3=C(C(=O)O)CCC3)c(F)c2)c1,activation,[1],-4.2% and -13.4%
same,Potency,[2],inactive
same,Potency,[8],inactive
same,Potency,[7],12.7 µM (active)
same,Potency,[10],inactive
same,Potency,[11],inactive
Cc1ccc(NC(=O)N2CCN(c3nc(N)nc4sc(-c5cccnc5)nc34)CC2)cc1,activation,[1],26.7%
same,Potency,[2],0.0355 µM (active)
same,Potency,[4],2.52 µM (active)
same,Potency,[9],2.82 µM (active)
same,Potency,[5],14.1 µM (active)
same,Potency,[7],28.3 µM (active)
COc1ccc(-c2c(-c3cc(C(=O)O)ccn3)ncn2C)cc1,activation,[1],-2.33%
same,Potency,[2],inactive
same,Potency,[5],28.3 µM (active)
same,Potency,[6],inactive
same,Potency,[7],inactive
COC(=O)c1c(C)cc(OC(=O)c2c(C)cc(OC)cc2OC)cc1O[C@@H]1O[C@H](CO)[C@@H](O)[C@H](O)[C@H]1O,activation,[1],-15.3%
same,Potency,[2],inactive
same,Potency,[8],inactive
same,Potency,[6],inactive
Cc1[nH]c(/C=C2\C(=O)Nc3cc(-c4ccccc4)ccc32)c(C)c1CCC(=O)O,activation,[1],-26.3%
same,Potency,[2],inactive
same,Potency,[8],inactive
same,Potency,[9],inactive
same,Potency,[6],inactive
same,Potency,[7],inactive
CC1=CC(=O)C(=C(C)C)CC2C(C)(O)CCC12O (stereo not drawn),activation,[1],-8.93%
same,Potency,[2],inactive
same,Potency,[8],inactive
same,Potency,[5],inactive
same,Potency,[6],inactive
same,Potency,[7],inactive
O=C(O)c1cc(O[C@@H]2O[C@H](CO[C@@H]3OC[C@@H](O)[C@H](O)[C@H]3O)[C@@H](O)[C@H](O)[C@H]2O)c2ccccc2c1O,activation,[1],9.92%
same,Potency,[2],inactive
same,Potency,[4],1.38 µM (active)
same,Potency,[5],2.46 µM (active)
same,Potency,[6],2.82 µM (active)
same,Potency,[7],0.693 µM (active)
OCC(O)C(c1c[nH]c2ccccc12)c1c[nH]c2ccccc12 (stereo not drawn),activation,[1],-8.93%
same,Potency,[2],inactive
same,Potency,[8],inactive
same,Potency,[6],inactive
C=CC(=O)N1CCN(C(=O)CNc2cc(I)c(Cl)cc2O)CC1,activation,[1],8.59%
same,Potency,[3],2.25 µM (active)
same,Potency,[8],inactive
same,Potency,[4],1.79 µM (active)
same,Potency,[9],7.08 µM (active)
same,Potency,[5],28.3 µM (active)
same,Potency,[6],2.82 µM (active)
same,Potency,[7],2.83 µM (active)
Nc1cccc(CNC(=O)c2ccc(Oc3ccc(OCc4cccc(F)c4)cc3)nc2)c1,activation,[1],-6.68%
same,Potency,[2],inactive
same,Potency,[9],inactive
same,Potency,[5],inactive
same,Potency,[6],inactive
CN(C)c1cccc(Oc2cnc(Nc3cccc(O)c3)nc2)c1,activation,[1],2.86%
same,Potency,[2],inactive
same,Potency,[9],8.91 µM (active)
